The sample as a whole holds a higher share of hits than the screen did.
Pf Dd2 inh – qHTS Primary assay for Inhibitors of Plasmodium falciparum Dd2 growth in vitro. P. falciparum Dd2 growth, SYBR Green, 72 h. Potency, µM (highest dose often 28.9 µM), without a hit: at the highest dose activity, negative = inhibition, actives largely listed as inhibitors. hit rate 4.3% among 120,000; active means well fitted inhibition curve with a large enough effect;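 further: plate controls were DMSO vehicle for no effect and reference drug for full effect; nearly all actives have a fitted effect of over 65% in size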
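Infected erythrocytes (Dd2, 0.3% parasitemia, 2.5% hematocrit final) are added to compound in RPMI-1640/Albumax II medium, grown 72 h at 37C in low oxygen, then lysed with saponin/Triton-X containing SYBR Green and read by fluorescence.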
The depositor's hits bear a star; [ ] = another dose, or the depositor's remark. Potency means the concentration at half of the fitted maximal effect.

How did Cc1cnc(C2CC2)n1C1CCCN(Cc2ccccc2)C1 (configuration not stated) do in these assays?
Pf Dd2 inh: inactive

Results for Cn1cnc(S(=O)(=O)N2CCCN(CC3CCCCC3)CCNC(=O)CC2c2ccccc2)c1 (configuration not stated) ?
Pf Dd2 inh: inactive

Results for CCc1ccccc1NC(=O)c1ccc2c(c1)N(Cc1cc(C)ccc1C)C(=O)c1ccccc1S2(=O)=O ?
Pf Dd2 inh: 7.08µM*

How did O=C1NC(C(=O)Nc2ccccc2)Cn2cccc21 (configuration not stated) do in these assays?
Pf Dd2 inh: -22.0%

How did CCc1ccc(-c2cn3c(n2)sc2cc(C(=O)NCCCc4ccccc4)ccc23)cc1 do in these assays?
Pf Dd2 inh: inactive

What do the screens show for `C=CCS(=O)(=O)N1CCCC(CCc2cccc(OC)c2)C1` (configuration not stated)?
Pf Dd2 inh: -16.1%

What do the screens show for `CN1CCCn2nc(C(=O)N(C)Cc3cc(-c4cccs4)n[nH]3)cc2C1`?
Pf Dd2 inh: -3.8%

How did COc1cccc(-c2ccccc2NC(=O)C2CCN(CC=C(C)C)CC2)c1 do in these assays?
Pf Dd2 inh: 5.62µM*

Results for COCCNC(=O)[C@@H]1C[C@@H](O)CN1C1CCN(C(=O)c2cc(F)ccc2F)CC1 ?
Pf Dd2 inh: -1.9%

Results for CN(Cc1cc(C[C@@H]2C[C@H](NCc3ncc[nH]3)C2(C)C)no1)c1ccccc1 ?
Pf Dd2 inh: inactive

What do the screens show for `Cc1cc(C)c(NC(=O)C(C)n2c(=O)cc(-c3ccccc3)c3c(C)nn(C)c32)c(C)c1` (configuration not stated)?
Pf Dd2 inh: 19.9%

How did CCN(CC)Cc1nc(C2(O)CCN(CCC(C)C)CC2)cs1 do in these assays?
Pf Dd2 inh: 15.8µM*

What do the screens show for `O=C(c1ccc2c(Cl)c3c(nc2c1)CCCC3)N1CCN(c2cccc(Cl)c2)CC1`?
Pf Dd2 inh: -19.2%

Results for O=C(Nc1cccc(C(F)(F)F)c1)N1CCC(n2cnnc2C2CC2)C1 (configuration not stated) ?
Pf Dd2 inh: 47.5%

How did Cc1ccc(C(=O)N2CCC(n3cc(-c4nc(C)no4)nn3)C2)c(C)c1 (configuration not stated) do in these assays?
Pf Dd2 inh: -22.0%

What do the screens show for `CCOC(=O)C1=C(C)N=C2SC=C(CC(=O)NCC3CC3)N2C1c1cc(OC)ccc1OC` (configuration not stated)?
Pf Dd2 inh: inactive

What do the screens show for `Cc1cncc(C(=O)N2CCOc3c(O)cc(-c4nc5ccccc5s4)cc3C2)c1`?
Pf Dd2 inh: 7.94µM*

How did COCCOC1CN(C2CCN(C(=O)c3ccc(OC)c(F)c3)CC2)C12CCCCC2 (configuration not stated) do in these assays?
Pf Dd2 inh: inactive

What do the screens show for `COCc1nc(CCNS(=O)(=O)c2ccc(OC)cc2)no1`?
Pf Dd2 inh: 64.0%

How did CN(C)c1ncnc2sc3c(c12)CCN(Cc1ccco1)C3 do in these assays?
Pf Dd2 inh: 3.98µM*

What do the screens show for `NC(=O)NCc1cn(C2CCN(C(=O)C3CCCCCC3)CC2)nn1`?
Pf Dd2 inh: -1.4%

Results for COCCCNC(=O)c1ccc(N2CC3CC(C2)[C@H]2CCCC(=O)N2C3)nc1 (some centres not stated) ?
Pf Dd2 inh: -23.3%

How did CCN(CC)S(=O)(=O)c1cccc(C(=O)Nc2ccccc2C(=O)Nc2ccc(Cl)cc2)c1 do in these assays?
Pf Dd2 inh: 10µM*

How did NC(=O)[C@H](Cc1cccs1)NC(=O)[C@@]1(O)C[C@@H](O)[C@H](O)[C@@H](NC(=O)Nc2ccc(OC(F)(F)F)cc2)C1 do in these assays?
Pf Dd2 inh: -9.2%

How did CN(CC1CCOC1)C(=O)NCc1ccco1 (configuration not stated) do in these assays?
Pf Dd2 inh: 45.6%[5.79 µM]

How did Cc1ccc(-c2ncc(C(=O)Nc3cc(F)cc(F)c3)c(-c3ccncc3)n2)cc1 do in these assays?
Pf Dd2 inh: -28.4%

Results for CN(Cc1ccc(-n2cccn2)cc1)Cc1nc(Cc2cccc(F)c2)no1 ?
Pf Dd2 inh: 4.8%

Results for CCN1C(=O)C2(CCN(S(=O)(=O)Cc3ccc(Cl)cc3)CC2)c2ccccc21 ?
Pf Dd2 inh: inactive

What do the screens show for `COc1ccc(OC)c(NC(=O)N2c3ccccc3CC2c2nc(C3CC3)no2)c1` (configuration not stated)?
Pf Dd2 inh: -0.6%[5.79 µM]

How did CCOc1ccc(-c2cc3c(=O)n(CC(O)c4ccc(C(C)C)cc4)ccn3n2)cc1 (configuration not stated) do in these assays?
Pf Dd2 inh: inactive

Results for COCCN1C(=O)c2ccccc2C(C(=O)N2CCC(C)CC2)C12CCCC2 (configuration not stated) ?
Pf Dd2 inh: -7.8%

How did COc1cccc(-c2cccc(CN3CCCC(C)(NC(C)=O)C3)c2)c1 (configuration not stated) do in these assays?
Pf Dd2 inh: inactive

Results for COc1ccc(-c2csc3ncnc(Nc4cccc(F)c4)c23)cc1 ?
Pf Dd2 inh: 46.7%

How did Cc1ccccc1CSc1nc2cccnc2n1Cc1ccc(C(=O)NC2CC2)cc1 do in these assays?
Pf Dd2 inh: inactive

Screens from PubChem BioAssay.
